Data taken from the supplement of paper PMC6089552.
The campaign covered roughly 3,200 compounds. About 300 (9.4%) showed activity. Only a selection was taken, and actives are over-represented in it overall.

Test system: A673/TR/shEF
Assay: cell viability (LOESS-normalised, relative to median of negative controls) (log2 ratio); higher = more viable cells (less compound effect), active = hit call of the paper (over 3 MAD below the median)
Conditions: treatment time: 72 h
In short: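 Doxycycline, present or absent from 24 h before compounds, was used to induce EWS-FLI1 shRNA knockdown in A673/TR/shEF Ewing sarcoma cells at 1,500 per well in 384-well plates. Cells then received library compounds at two or more concentrations, or DMSO controls, for three days. Viability was measured by CellTiter-Glo luminescence on an Envision reader, and per-plate LOESS correction, division by the negative-control median and log2 transformation followed.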

[1] = 0.103 µM, library screen: screen3, EWS-FLI1 expression: high (no doxycycline)
[2] = 0.103 µM, library screen: screen3, EWS-FLI1 expression: low (doxycycline-induced shRNA knockdown)
[3] = 0.308 µM, library screen: screen3, EWS-FLI1 expression: high (no doxycycline)
[4] = 0.308 µM, library screen: screen3, EWS-FLI1 expression: low (doxycycline-induced shRNA knockdown)
[5] = 0.926 µM, library screen: screen3, EWS-FLI1 expression: high (no doxycycline)
[6] = 0.926 µM, library screen: screen3, EWS-FLI1 expression: low (doxycycline-induced shRNA knockdown)
[7] = 2.8 µM, library screen: screen3, EWS-FLI1 expression: high (no doxycycline)
[8] = 2.8 µM, library screen: screen3, EWS-FLI1 expression: low (doxycycline-induced shRNA knockdown)
[9] = 8.3 µM, library screen: screen3, EWS-FLI1 expression: high (no doxycycline)
[10] = 8.3 µM, library screen: screen3, EWS-FLI1 expression: low (doxycycline-induced shRNA knockdown)
[11] = 25 µM, library screen: screen3, EWS-FLI1 expression: high (no doxycycline)
[12] = 25 µM, library screen: screen3, EWS-FLI1 expression: low (doxycycline-induced shRNA knockdown)
[13] = 0.25 µM, library screen: screen1, EWS-FLI1 expression: high (no doxycycline)
[14] = 0.25 µM, library screen: screen1, EWS-FLI1 expression: low (doxycycline-induced shRNA knockdown)
[15] = 2.5 µM, library screen: screen1, EWS-FLI1 expression: high (no doxycycline)
[16] = 2.5 µM, library screen: screen1, EWS-FLI1 expression: low (doxycycline-induced shRNA knockdown)
[17] = 0.025 µM, library screen: screen1, EWS-FLI1 expression: high (no doxycycline)
[18] = 0.025 µM, library screen: screen1, EWS-FLI1 expression: low (doxycycline-induced shRNA knockdown)
[19] = 0.25 µM, library screen: screen2, EWS-FLI1 expression: high (no doxycycline)
[20] = 0.25 µM, library screen: screen2, EWS-FLI1 expression: low (doxycycline-induced shRNA knockdown)
[21] = 2.5 µM, library screen: screen2, EWS-FLI1 expression: high (no doxycycline)
[22] = 2.5 µM, library screen: screen2, EWS-FLI1 expression: low (doxycycline-induced shRNA knockdown)
[23] = 25 µM, library screen: screen1, EWS-FLI1 expression: high (no doxycycline)
[24] = 25 µM, library screen: screen1, EWS-FLI1 expression: low (doxycycline-induced shRNA knockdown)

Measured: cell viability (log2)

CN1CC[C@H](c2c(O)cc(O)c3c(=O)cc(-c4ccccc4Cl)oc23)[C@H](O)C1
inactive: [2] -0.0654
active: [1] -0.182 | [3] -0.451 | [4] -0.231 | [5] -1.4 | [6] -1.66 | [7] -3.54 | [8] -2.88 | [9] -4.29 | [10] -4.28 | [11] -4.33 | [12] -4.3

CC(=O)OC1CC[C@@]2(C)C(CC[C@]3(C)C2CCC2C4CC(C)(C)CCC4(C(=O)O)CC[C@]23C)C1(C)C (stereo partly drawn)
inactive: [13] 0.0992 | [14] 0.055 | [15] 0.145 | [16] 0.119

CC(=O)Oc1cc(OC(C)=O)c2c(c1)OC(c1ccc(OC(C)=O)c(OC(C)=O)c1)C(OC(C)=O)C2 (stereo not drawn)
inactive: [13] 0.1 | [14] 0.0336 | [15] 0.18 | [16] 0.104

CC(C)(O)[C@@H]1Cc2cc3ccc(=O)oc3cc2O1
inactive: [13] 0.0301 | [14] -0.0352 | [15] 0.107 | [16] 0.0444

COc1ccccc1-c1cc(=O)c2cccc(OC)c2o1
inactive: [13] 0.00414 | [14] -0.0253 | [15] 0.211 | [16] 0.0664

COc1cccc(-c2cc(=O)c3ccccc3o2)c1N
active: [15] -0.37
0.278: [13]
inactive: [17] 0.268 | [18] -0.0228 | [14] -0.0268 | [19] 0.18 | [20] 0.11 | [16] 0.0789 | [21] 0.195 | [22] 0.139 | [23] -0.0514 | [24] 0.0727

COc1ccccc1-c1cc(=O)c2c(OC)cccc2o1
inactive: [13] 0.121 | [14] -0.0186 | [15] 0.129 | [16] 0.0665

Cc1cc(OC(=O)c2c(C)cc(OC(=O)c3c(C)cc(O)cc3O)cc2O)cc(O)c1C(=O)O
inactive: [13] 0.154 | [14] 0.153 | [15] 0.0106 | [16] 0.113

CC[n+]1c(-c2ccccc2)c2cc(N)ccc2c2ccc(N)cc21
active: [15] -1.89
inactive: [13] 0.0617 | [14] 0.0391 | [16] -0.0126

NCCNC(=O)Cc1ccc(NC(=O)Cc2ccc(Nc3ncnc4c3ncn4C3OC(CO)C(O)C3O)cc2)cc1 (stereo not drawn)
inactive: [19] 0.211 | [20] 0.142 | [21] 0.0909 | [22] 0.0423

O=C1/C(=C\c2ccccc2F)SC(=S)N1CN1CCOCC1
inactive: [13] 0.128 | [14] 0.0809 | [15] 0.107 | [16] -0.00103

CCCCCCCC/C=C\CCCCCCCC(=O)O
inactive: [19] 0.0706 | [20] 0.117 | [21] 0.0994 | [22] 0.08

O=C(O)CCCCCCCC(=O)O
inactive: [13] 0.000753 | [14] 0.0938 | [20] 0.0952 | [15] 0.149 | [16] 0.152 | [21] 0.0755 | [22] 0.0904
active: [19] -0.13

NCCCCCC(=O)O
inactive: [1] 0.214 | [2] 0.078 | [13] 0.0812 | [14] 0.00994 | [19] -0.00366 | [20] 0.09 | [3] 0.0847 | [4] 0.0858 | [5] 0.107 | [6] 0.0768 | [15] 0.144 | [16] 0.111 | [21] 0.0922 | [22] 0.111 | [7] 0.141 | [8] 0.0677 | [9] 0.085 | [10] 0.128 | [11] 0.0538 | [12] 0.145

NCCCCC(=O)O
active: [19] -0.118
inactive: [13] 0.172 | [14] 0.0951 | [20] 0.128 | [15] 0.237 | [16] 0.0298 | [21] 0.0908 | [22] 0.116

NCCCC(=O)O
inactive: [13] 0.0628 | [14] 0.0888 | [19] 0.148 | [20] 0.12 | [15] 0.21 | [16] 0.0413 | [21] 0.0279 | [22] 0.142

CC(=O)NCCCCCC(=O)O
inactive: [13] 0.0566 | [14] 0.106 | [15] 0.0136 | [16] 0.0704

COC(=O)[C@@H]1OC(=O)C2OC23[C@@]1(C)CCC1[C@]2(C)C(C[C@@H](O)[C@]13C)C(C)(C)[C@H](OC(C)=O)C[C@@H]2OC(C)=O (stereo partly drawn)
inactive: [13] 0.0653 | [14] 0.123 | [15] 0.0967 | [16] 0.0969

COCCN1C(=O)C(=Cc2c(Cl)cccc2Cl)SC1=S
inactive: [13] 0.153 | [14] 0.208 | [15] 0.122 | [16] 0.19

COc1c(C=O)c(O)cc2c1C(=O)c1ccccc1C2=O
inactive: [17] 0.0865 | [18] 0.0031 | [13] 0.118 | [14] -0.13 | [15] 0.0699 | [16] -0.209 | [23] 0.0121 | [24] -0.781

COc1cc(C)c2c(=O)c3c(O)cc(O)cc3oc2c1
inactive: [13] -0.0797 | [14] 0.0363 | [15] 0.0175 | [16] 0.108

CC(C)c1c(O)ccc2c1CCC1[C@@](C)(C=O)CCC[C@]21C (stereo partly drawn)
inactive: [13] 0.0641 | [14] 0.0754 | [15] 0.163 | [16] 0.289

CC1=C(C(=O)Nc2ccccc2Cl)C(c2ccc(O)cc2)NC(=S)N1 (stereo not drawn)
inactive: [13] 0.145 | [14] -0.0151 | [15] 0.191 | [16] -0.0985

CCN(CC)c1ccc(C2C(C(=O)OC)=C(C)NC(C)=C2C(=O)OC)cc1
inactive: [13] 0.121 | [14] 0.087 | [15] 0.202 | [16] 0.078

CC[C@H](CC[C@@H](C)[C@H]1CC[C@H]2[C@@H]3CC=C4C[C@@H](OC(C)=O)CC[C@]4(C)[C@H]3CC[C@]12C)C(C)C
inactive: [13] 0.121 | [14] 0.139 | [15] 0.109 | [16] 0.182

CCCCCCCCCCCCC(=O)N1CCCCC1CNC(=O)C(N)CCCCN (stereo not drawn)
inactive: [19] 0.125 | [20] 0.1 | [21] 0.117 | [22] 0.072

COc1ccc(CN2CCN(Cc3ccc(C)cc3)CC2)c(OC)c1OC
inactive: [13] 0.0669 | [14] 0.0696 | [15] 0.138 | [16] 0.00566

C=CCc1ccc(O)c(OC)c1
inactive: [13] 0.0882 | [14] 0.124 | [15] 0.127 | [16] 0.12

C=CCc1ccc(OC(=O)c2ccccc2)c(OC)c1
inactive: [13] 0.102 | [14] -0.0537 | [15] 0.111 | [16] 0.0334

N/C(=N\S(=O)(=O)Cc1ccccc1)Nc1nc2ccccc2o1
inactive: [13] 0.0883 | [14] 0.00923 | [15] 0.149 | [16] 0.031

COc1ccc2c(c1)CCC1=CC(=O)CCC12C (stereo not drawn)
inactive: [13] 0.119 | [14] 0.144 | [15] 0.0987 | [16] 0.126

OC[C@@H](O)[C@@H](O[C@@H]1O[C@H](CO)[C@@H](O)[C@H](O)[C@H]1O)[C@H](O)[C@@H](O)CO
inactive: [13] 0.117 | [14] 0.055 | [15] 0.143 | [16] 0.0198

NC(N)=NCCN1CCCCCCC1
inactive: [13] 0.086 | [14] 0.0896 | [15] 0.182 | [16] 0.105

[O-]n1ccccc1=S.[O-]n1ccccc1=S.[Zn+2]
active: [15] -0.205
inactive: [13] 0.17 | [14] 0.0708 | [16] 0.0604

O=C([O-])[O-].[Ca+2]
inactive: [19] 0.129 | [20] 0.105 | [21] 0.151 | [22] 0.0778

COc1ccc(CN2CCN(Cc3ccc(OC)c(OC)c3OC)CC2)cc1OC
inactive: [13] 0.061 | [14] 0.00924 | [15] 0.123 | [16] 0.0982

CC(C)N1C(=O)C(=C2C(=O)N(C)c3ccccc32)SC1=S
inactive: [13] 0.0638 | [14] 0.00946 | [15] 0.0618 | [16] 0.138

C[C@H]1C(=O)CC[C@@H]2[C@]1(C)CC[C@H]1[C@@]2(C)CC[C@@]2(C)[C@@H]3CC(C)(C)CC[C@]3(C)CC[C@]12C
inactive: [13] 0.031 | [14] 0.0462 | [15] 0.0143 | [16] 0.0816

COc1cc(O)c2c(=O)c(O)c(-c3ccc(O)c(O)c3)oc2c1
inactive: [13] -0.00867 | [14] 0.0259 | [15] 0.0453 | [16] 0.0969

O=c1c(O)c(-c2cc(O)c(O)c(O)c2)oc2cc(O)cc(O)c12
inactive: [13] 0.0195 | [14] 0.156 | [19] 0.118 | [20] 0.093 | [15] 0.0517 | [16] 0.0582 | [21] 0.111 | [22] 0.0599

O=c1c(O)c(-c2ccc(O)c(O)c2)oc2cc(O)cc(O)c12
inactive: [17] 0.22 | [18] 0.00571 | [13] 0.112 | [14] 0.018 | [19] 0.12 | [20] 0.0619 | [15] 0.108 | [16] 0.0969 | [21] 0.176 | [22] 0.00939 | [24] 0.0272
active: [23] -1.43

N#Cc1c2c(c(Nc3ccc(O)cc3)n3c1nc1ccccc13)CCC2
inactive: [13] 0.0182 | [14] 0.0391 | [15] 0.0659 | [16] 0.0482
